Targets with a hit are over-represented here; the source holds about 7,900 in all. About 0.6% of all pairs of compound and target were hits.
Tests used:
Test in all cases: log2 fold change, soluble protein after heating vs DMSO (PISA); higher = thermal stabilisation; K562 cells, 10 uM, 30 min; active = over 0.2 and 3.5 SD of the protein, either way, in both replicates (recomputed)
[1] = compound: CC[C@@H]1C(=O)N(C)c2cnc(Nc3ccc(C(=O)NC4CCN(C)CC4)cc3OC)nc2N1C1CCCC1
How it was run: (§1)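 Quantification of soluble protein used TMTpro 16plex LC-MS/MS, with channel sums equalised. Samples were the supernatant after 21,000xg for 90 min of pooled aliquots from K562 cells (2×10^6 cells/mL) treated with 10 μM compound for 30 min, heated for 3 min over 48°C-58°C, and extracted in PBS with 0.5% NP-40 at 4°C. Values, from duplicates, describe thermal stability against control samples on a log2 fold-change scale.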

[2] = compound: CC[C@@H]1C(=O)N(C)c2cnc(Nc3ccc(C(=O)N[C@H]4CC[C@H](N5CCN(CC6CC6)CC5)CC4)cc3OC)nc2N1C(C)C [volasertib]
How it was run: as §1

[3] = compound: CC[C@H](C)N1C=C(C2=C(C=C(C=C21)C3=CN=C(C=C3)N4CCNCC4)C(=O)NCC5=C(C=C(NC5=O)C)C)C
How it was run: as §1

[4] = compound: CC[C@H](C)[C@@H](C(=O)N[C@@H]([C@@H](C)O)C(=O)N[C@@H](CC(C)C)C(=O)[C@]1(CO1)C)NC(=O)[C@H]([C@@H](C)CC)N(C)C(=O)C [epoxomicin]
How it was run: as §1

[5] = compound: CCn1c(C(=O)N(C2CC2)C2CC2)cc2c3c(ncn3C)c(Nc3cc(C)n(C)n3)nc21
How it was run: as §1

[6] = compound: CCn1cc(-c2ccnc3[nH]c(-c4cccc(CN(C)C)c4)cc23)c(-c2ccc(NC(=O)N(C)C)cc2)n1
How it was run: as §1

[7] = compound: CN(C)CC(=O)Nc1ccc2[nH]c(=O)c3ccccc3c2c1
How it was run: as §1

[8] = compound: CN(CCOC1=CC=C(C=C1)C[C@H]2C(=O)NC(=O)S2)C3=CC=CC=N3 (racemic) [rosiglitazone]
How it was run: as §1

[9] = compound: CN1C2=C(C3=C1C(=O)N(N=C3)CC4=CC(=CC=C4)N)SC(=C2)S(=O)C
How it was run: as §1

[10] = compound: CN1CCC(CNc2ccc3ncc(-c4cccc(OC(F)(F)F)c4)n3n2)CC1
How it was run: as §1

Measured: log2 fold change

VPS18 (UniProt Q9P253)
inactive: [1] -0.22 | [3] 0.086 | [4] -0.019 | [5] -0.009 | [6] -0.059 | [7] 0.046 | [8] 0.042 | [9] 0.005 | [10] -0.231
active: [2] -0.398

U2AF1 isoform 2 (UniProt Q01081)
active: [2] -0.57
inactive: [1] -0.217 | [3] 0.051 | [4] -0.02 | [5] 0.015 | [6] -0.015 | [7] 0.071 | [8] -0.007 | [9] -0.021 | [10] -0.036

TOMM20 (UniProt Q15388)
inactive: [1] -0.135 | [2] -0.075 | [3] -0.068 | [4] -0.089 | [5] 0.078 | [6] -0.017 | [7] -0.005 | [8] -0.022 | [9] -0.033
active: [10] -0.271

XPO6 (UniProt Q96QU8)
active: [2] -0.536
inactive: [1] -0.054 | [3] -0.017 | [4] -0.249 | [5] -0.011 | [6] 0.174 | [7] 0.065 | [8] 0 | [9] 0.018 | [10] -0.134

VPS33B (UniProt Q9H267)
active: [3] 0.284
inactive: [1] -0.129 | [2] -0.378 | [4] 0.022 | [5] -0.065 | [6] -0.039 | [7] 0.048 | [8] 0.073 | [9] 0.091 | [10] -0.218

TMTC3 (UniProt Q6ZXV5)
inactive: [1] -0.074 | [2] -0.118 | [3] 0.023 | [4] 0.001 | [5] 0.001 | [6] 0.038 | [7] -0.045 | [8] 0.03 | [9] -0.014 | [10] -0.034

VTA1 (UniProt Q9NP79)
Sequence of UniProt Q9NP79 (Q9NP79 whole entry, looked up): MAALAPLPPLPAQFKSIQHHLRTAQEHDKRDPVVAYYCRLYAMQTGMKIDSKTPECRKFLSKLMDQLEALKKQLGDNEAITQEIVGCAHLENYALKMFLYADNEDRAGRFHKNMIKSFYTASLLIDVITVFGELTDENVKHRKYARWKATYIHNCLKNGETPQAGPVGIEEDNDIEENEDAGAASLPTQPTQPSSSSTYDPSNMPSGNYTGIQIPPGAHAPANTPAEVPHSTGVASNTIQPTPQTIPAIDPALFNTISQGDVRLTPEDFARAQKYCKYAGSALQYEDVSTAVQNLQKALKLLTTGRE
inactive: [1] -0.172 | [3] 0.06 | [4] 0.024 | [5] 0.026 | [6] -0.045 | [7] 0.048 | [8] 0.016 | [9] -0.041 | [10] -0.079
active: [2] -0.291

TTC38 (UniProt Q5R3I4)
inactive: [1] 0.076 | [2] 0.253 | [3] 0.041 | [4] 0.012 | [5] -0.017 | [6] -0.05 | [7] 0.136 | [8] -0.015 | [9] -0.049 | [10] -0.039

XRCC6 (UniProt P12956)
active: [2] -0.515
inactive: [1] -0.205 | [3] 0.095 | [4] 0.072 | [5] -0.032 | [6] 0.008 | [7] 0.071 | [8] 0.07 | [9] -0.014 | [10] -0.172

TRMT10A (UniProt Q8TBZ6)
inactive: [1] 0.016 | [2] -0.013 | [3] 0.033 | [4] 0.003 | [5] -0.026 | [6] -0.037 | [7] 0.047 | [8] 0.034 | [9] -0.135 | [10] -0.075

WNK1 isoform 7 (UniProt Q9H4A3)
inactive: [1] -0.021 | [2] -0.01 | [3] 0.04 | [4] 0.013 | [5] -0.012 | [6] -0.005 | [7] 0.005 | [8] 0.015 | [9] -0.001 | [10] 0.019

VPS41 (UniProt P49754)
inactive: [1] -0.214 | [2] -0.309 | [3] 0.02 | [4] -0.038 | [5] -0.005 | [6] -0.106 | [7] -0.004 | [8] 0.066 | [9] 0.054
active: [10] -0.25

USP15 (UniProt Q9Y4E8)
active: [2] -0.32
inactive: [1] -0.095 | [3] 0.066 | [4] 0.03 | [5] -0.032 | [6] -0.056 | [7] 0.031 | [8] 0.058 | [9] -0.006 | [10] -0.129

TMEM192 (UniProt Q8IY95)
inactive: [1] -0.139 | [2] -0.061 | [3] -0.025 | [4] -0.04 | [5] 0.074 | [6] 0.046 | [7] -0.024 | [8] 0.008 | [9] 0.025
active: [10] -0.408

TNPO2 (UniProt O14787)
active: [2] -0.36
inactive: [1] -0.176 | [3] 0.106 | [4] 0.029 | [5] -0.031 | [6] -0.027 | [7] 0.111 | [8] 0.068 | [9] 0.016 | [10] 0.06

TRIM28 (UniProt Q13263)
active: [2] -0.222
inactive: [1] -0.097 | [3] 0.052 | [4] 0.077 | [5] -0.004 | [6] 0 | [7] 0.047 | [8] 0.029 | [9] -0.033 | [10] -0.033

TMEM177 (UniProt Q53S58)
Sequence of UniProt Q53S58 (Q53S58 whole entry, looked up): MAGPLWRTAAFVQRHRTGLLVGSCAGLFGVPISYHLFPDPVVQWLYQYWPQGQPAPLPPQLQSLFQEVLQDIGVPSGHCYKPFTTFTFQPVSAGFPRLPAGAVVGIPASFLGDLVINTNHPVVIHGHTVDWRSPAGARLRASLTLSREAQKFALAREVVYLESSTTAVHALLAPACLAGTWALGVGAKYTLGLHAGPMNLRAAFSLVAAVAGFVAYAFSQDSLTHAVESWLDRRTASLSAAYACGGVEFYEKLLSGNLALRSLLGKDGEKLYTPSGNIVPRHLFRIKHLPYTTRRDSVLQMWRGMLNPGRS
inactive: [1] -0.092 | [2] 0.051 | [3] 0.047 | [4] -0.052 | [5] 0.002 | [6] 0.048 | [7] 0.219 | [8] 0.035 | [9] -0.103 | [10] -0.075

WASHC2A (UniProt Q641Q2)
inactive: [1] -0.058 | [2] -0.15 | [3] 0.026 | [4] 0.022 | [5] 0.018 | [6] 0.052 | [7] -0.046 | [8] -0.004 | [9] 0.037 | [10] -0.18

TP53BP1 isoform 2 (UniProt Q12888)
Sequence of UniProt Q12888 (Q12888 whole entry, looked up): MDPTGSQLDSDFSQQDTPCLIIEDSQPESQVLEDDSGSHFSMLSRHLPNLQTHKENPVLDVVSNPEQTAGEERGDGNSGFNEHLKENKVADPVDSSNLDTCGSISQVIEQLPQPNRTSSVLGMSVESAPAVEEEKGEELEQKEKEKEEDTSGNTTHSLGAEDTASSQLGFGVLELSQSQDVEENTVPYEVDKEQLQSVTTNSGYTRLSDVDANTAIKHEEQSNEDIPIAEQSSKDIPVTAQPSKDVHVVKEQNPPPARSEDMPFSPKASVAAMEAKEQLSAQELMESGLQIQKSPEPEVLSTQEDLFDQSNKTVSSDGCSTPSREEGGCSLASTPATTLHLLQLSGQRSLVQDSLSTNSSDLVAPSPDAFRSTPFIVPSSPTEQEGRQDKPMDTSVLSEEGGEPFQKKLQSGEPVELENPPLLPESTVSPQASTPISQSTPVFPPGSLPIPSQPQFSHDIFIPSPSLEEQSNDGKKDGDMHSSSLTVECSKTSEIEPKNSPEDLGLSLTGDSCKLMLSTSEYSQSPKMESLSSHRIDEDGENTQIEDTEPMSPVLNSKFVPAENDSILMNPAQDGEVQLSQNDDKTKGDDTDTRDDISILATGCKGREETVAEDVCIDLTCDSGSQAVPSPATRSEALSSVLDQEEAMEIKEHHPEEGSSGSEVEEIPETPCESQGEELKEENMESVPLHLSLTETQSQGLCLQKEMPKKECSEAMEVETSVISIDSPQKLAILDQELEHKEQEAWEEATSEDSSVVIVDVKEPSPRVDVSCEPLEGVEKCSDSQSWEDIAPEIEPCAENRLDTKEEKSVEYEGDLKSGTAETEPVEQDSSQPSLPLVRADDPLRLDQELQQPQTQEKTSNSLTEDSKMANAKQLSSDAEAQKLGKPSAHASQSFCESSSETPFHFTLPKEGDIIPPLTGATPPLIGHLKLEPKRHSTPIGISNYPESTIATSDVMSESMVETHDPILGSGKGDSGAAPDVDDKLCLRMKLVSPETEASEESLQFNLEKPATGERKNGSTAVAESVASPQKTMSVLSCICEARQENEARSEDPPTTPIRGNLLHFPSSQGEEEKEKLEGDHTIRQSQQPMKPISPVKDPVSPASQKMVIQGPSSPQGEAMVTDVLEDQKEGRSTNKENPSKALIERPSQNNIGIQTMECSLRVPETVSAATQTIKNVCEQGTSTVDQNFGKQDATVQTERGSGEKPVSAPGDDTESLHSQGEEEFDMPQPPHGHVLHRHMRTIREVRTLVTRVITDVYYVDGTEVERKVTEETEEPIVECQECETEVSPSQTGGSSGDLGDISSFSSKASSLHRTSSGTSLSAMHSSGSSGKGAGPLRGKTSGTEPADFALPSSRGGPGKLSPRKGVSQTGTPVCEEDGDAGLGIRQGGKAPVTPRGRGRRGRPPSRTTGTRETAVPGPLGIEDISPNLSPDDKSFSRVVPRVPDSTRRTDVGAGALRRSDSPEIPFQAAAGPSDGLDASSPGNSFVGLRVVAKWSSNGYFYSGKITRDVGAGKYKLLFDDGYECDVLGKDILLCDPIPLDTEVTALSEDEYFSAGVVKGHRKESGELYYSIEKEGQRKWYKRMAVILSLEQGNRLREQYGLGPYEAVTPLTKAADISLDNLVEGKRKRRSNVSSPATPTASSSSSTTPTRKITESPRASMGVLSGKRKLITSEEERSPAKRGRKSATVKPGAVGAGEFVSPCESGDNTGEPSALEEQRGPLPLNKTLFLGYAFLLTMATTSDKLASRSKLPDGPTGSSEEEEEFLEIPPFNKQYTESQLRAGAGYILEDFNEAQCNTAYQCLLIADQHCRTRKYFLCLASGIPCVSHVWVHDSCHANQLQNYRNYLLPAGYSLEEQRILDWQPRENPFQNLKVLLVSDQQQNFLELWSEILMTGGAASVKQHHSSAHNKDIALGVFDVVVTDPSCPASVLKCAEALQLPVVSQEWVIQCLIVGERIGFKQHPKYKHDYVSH
inactive: [1] -0.024 | [2] -0.072 | [3] 0.021 | [4] 0 | [5] -0.01 | [6] 0 | [7] 0.008 | [8] -0.018 | [9] 0.052 | [10] 0.025

TUT4 (UniProt Q5TAX3)
inactive: [1] -0.064 | [2] -0.229 | [3] -0.15 | [4] -0.219 | [5] -0.041 | [6] 0.046 | [7] 0.018 | [8] -0.012 | [10] -0.235
active: [9] 0.566

TMEM164 (UniProt Q5U3C3)
Sequence of UniProt Q5U3C3 (Q5U3C3 whole entry, looked up): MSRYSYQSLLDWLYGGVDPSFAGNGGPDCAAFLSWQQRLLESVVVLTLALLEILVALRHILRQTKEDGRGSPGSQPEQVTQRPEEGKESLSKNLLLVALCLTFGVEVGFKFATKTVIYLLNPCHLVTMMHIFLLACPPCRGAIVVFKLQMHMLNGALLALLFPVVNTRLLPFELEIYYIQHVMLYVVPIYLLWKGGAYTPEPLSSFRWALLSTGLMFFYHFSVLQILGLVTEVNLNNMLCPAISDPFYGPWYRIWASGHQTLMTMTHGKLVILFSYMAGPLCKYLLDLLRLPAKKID
inactive: [1] -0.01 | [2] -0.145 | [3] -0.01 | [4] 0.082 | [5] 0.045 | [6] -0.053 | [7] 0.07 | [8] 0.135 | [9] -0.001 | [10] -0.021

TPM2 (UniProt P07951)
Sequence of UniProt P07951 (P07951 whole entry, looked up): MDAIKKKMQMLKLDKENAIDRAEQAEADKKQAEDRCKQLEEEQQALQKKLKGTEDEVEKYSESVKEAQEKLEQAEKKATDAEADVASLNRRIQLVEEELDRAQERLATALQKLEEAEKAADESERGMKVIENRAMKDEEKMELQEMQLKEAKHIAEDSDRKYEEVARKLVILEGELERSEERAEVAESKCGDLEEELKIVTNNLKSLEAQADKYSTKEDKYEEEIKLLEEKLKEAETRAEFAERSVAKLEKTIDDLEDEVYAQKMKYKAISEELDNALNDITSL
inactive: [1] -0.07 | [2] 0.173 | [3] 0.069 | [4] 0.287 | [5] 0.023 | [6] -0.04 | [7] -0.057 | [8] -0.024 | [9] -0.023 | [10] 0.118

UQCR10 (UniProt Q9UDW1)
Sequence of UniProt Q9UDW1 (Q9UDW1 whole entry, looked up): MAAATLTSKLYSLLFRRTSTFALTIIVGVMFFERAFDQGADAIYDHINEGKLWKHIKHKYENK
inactive: [1] 0.093 | [2] -0.102 | [3] -0.031 | [4] 0.005 | [5] 0.088 | [6] -0.112 | [7] 0.008 | [8] 0.017 | [9] -0.016 | [10] 0.177

TNPO3 (UniProt Q9Y5L0)
inactive: [1] -0.182 | [3] 0.039 | [4] 0.041 | [5] 0.002 | [6] -0.075 | [7] 0.041 | [8] 0.046 | [9] -0.036 | [10] -0.128
active: [2] -0.406

XPNPEP3 (UniProt Q9NQH7)
inactive: [1] 0.046 | [2] 0.075 | [3] 0.069 | [4] 0.075 | [5] 0.01 | [6] -0.076 | [7] -0.004 | [8] -0.002 | [9] -0.022 | [10] 0.012

WDR11 (UniProt Q9BZH6)
Sequence of UniProt Q9BZH6 (Q9BZH6 whole entry, looked up): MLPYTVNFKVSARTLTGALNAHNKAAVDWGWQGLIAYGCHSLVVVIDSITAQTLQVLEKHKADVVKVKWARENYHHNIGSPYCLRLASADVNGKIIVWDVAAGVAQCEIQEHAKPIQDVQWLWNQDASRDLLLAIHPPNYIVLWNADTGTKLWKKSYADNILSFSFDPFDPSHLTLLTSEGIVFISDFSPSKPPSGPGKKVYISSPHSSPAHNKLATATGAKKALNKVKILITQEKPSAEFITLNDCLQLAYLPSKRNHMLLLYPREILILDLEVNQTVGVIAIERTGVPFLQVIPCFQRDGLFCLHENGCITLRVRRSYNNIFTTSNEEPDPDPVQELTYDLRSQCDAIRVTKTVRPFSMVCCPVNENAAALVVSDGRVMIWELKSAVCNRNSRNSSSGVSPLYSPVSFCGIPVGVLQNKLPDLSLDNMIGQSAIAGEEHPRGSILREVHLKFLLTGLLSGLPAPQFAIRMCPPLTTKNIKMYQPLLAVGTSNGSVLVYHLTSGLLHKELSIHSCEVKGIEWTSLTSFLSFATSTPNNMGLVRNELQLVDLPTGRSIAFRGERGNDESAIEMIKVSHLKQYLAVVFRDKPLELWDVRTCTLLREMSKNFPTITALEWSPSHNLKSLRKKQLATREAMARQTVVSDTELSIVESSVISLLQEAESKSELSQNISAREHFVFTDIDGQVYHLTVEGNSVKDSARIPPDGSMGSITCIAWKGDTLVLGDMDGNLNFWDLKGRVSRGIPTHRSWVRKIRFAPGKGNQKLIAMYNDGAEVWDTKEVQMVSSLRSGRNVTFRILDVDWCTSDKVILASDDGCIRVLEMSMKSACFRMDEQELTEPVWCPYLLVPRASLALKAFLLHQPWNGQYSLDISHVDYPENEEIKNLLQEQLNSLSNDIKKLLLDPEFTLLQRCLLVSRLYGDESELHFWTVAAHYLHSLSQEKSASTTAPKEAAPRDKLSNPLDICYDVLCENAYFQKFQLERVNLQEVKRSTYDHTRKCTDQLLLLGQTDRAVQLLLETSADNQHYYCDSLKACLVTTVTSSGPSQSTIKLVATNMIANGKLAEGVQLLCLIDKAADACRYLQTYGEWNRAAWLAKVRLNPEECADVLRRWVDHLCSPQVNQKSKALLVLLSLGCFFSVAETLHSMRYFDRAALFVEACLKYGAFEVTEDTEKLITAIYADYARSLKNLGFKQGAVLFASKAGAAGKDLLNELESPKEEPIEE
inactive: [1] 0.079 | [2] 0.031 | [3] -0.183 | [4] 0 | [5] 0.062 | [6] 0.089 | [7] -0.061 | [8] 0.08 | [9] 0.009 | [10] -0.131

TOM1 isoform 2 (UniProt O60784)
inactive: [1] -0.056 | [2] -0.196 | [3] 0.037 | [4] -0.035 | [5] -0.018 | [6] -0.082 | [7] 0.026 | [8] 0.001 | [9] 0.006 | [10] -0.274

TXNIP (UniProt Q9H3M7)
active: [10] -0.793
inactive: [1] 0.112 | [2] 0.021 | [3] 0.053 | [4] 0.054 | [5] 0.212 | [6] -0.066 | [7] -0.026 | [8] 0.036 | [9] -0.07

VTI1B (UniProt Q9UEU0)
Sequence of UniProt Q9UEU0 (Q9UEU0 whole entry, looked up): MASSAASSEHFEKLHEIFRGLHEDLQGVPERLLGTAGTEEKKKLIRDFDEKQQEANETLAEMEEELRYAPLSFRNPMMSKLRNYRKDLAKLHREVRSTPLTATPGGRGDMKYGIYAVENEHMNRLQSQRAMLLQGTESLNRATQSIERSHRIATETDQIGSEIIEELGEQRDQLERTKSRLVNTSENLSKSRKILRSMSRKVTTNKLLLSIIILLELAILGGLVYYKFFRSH
inactive: [1] -0.028 | [2] -0.066 | [3] -0.037 | [4] -0.057 | [5] 0.036 | [6] -0.018 | [7] -0.009 | [8] 0.006 | [9] 0.018
active: [10] -0.331

TRMT61A (UniProt Q96FX7)
Sequence of UniProt Q96FX7 (Q96FX7 whole entry, looked up): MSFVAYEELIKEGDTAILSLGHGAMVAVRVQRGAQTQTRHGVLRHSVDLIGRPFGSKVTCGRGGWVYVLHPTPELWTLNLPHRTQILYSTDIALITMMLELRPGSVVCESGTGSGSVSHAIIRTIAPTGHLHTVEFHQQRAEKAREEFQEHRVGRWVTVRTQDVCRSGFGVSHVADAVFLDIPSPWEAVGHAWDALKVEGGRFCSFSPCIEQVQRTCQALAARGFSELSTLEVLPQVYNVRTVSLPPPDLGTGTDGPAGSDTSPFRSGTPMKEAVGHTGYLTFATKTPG
inactive: [1] 0.044 | [2] 0.161 | [3] 0.022 | [4] -0.061 | [5] 0.028 | [6] 0.043 | [7] -0.098 | [8] -0.105 | [9] 0.099 | [10] -0.001
